Results on 39 compounds are retold here after PubChem BioAssay (NCATS).

Inconclusive results are not listed. A call without a number means that no potency is given here. Unmarked numbers belong to inactive results. Calls of active or inactive are those of the source. The call rests on the fitted dose curve; in most records, active means well fitted curve in the direction sought with a large enough effect; inconclusive means small, poorly fitted or top-dose-only effect, or another doubt; inactive means no such curve, though single readings can be large; an effect the other way counts as inactive or inconclusive.

Calcium and integrin-binding protein 1 (Homo sapiens), sequence (Q99828 whole entry, looked up): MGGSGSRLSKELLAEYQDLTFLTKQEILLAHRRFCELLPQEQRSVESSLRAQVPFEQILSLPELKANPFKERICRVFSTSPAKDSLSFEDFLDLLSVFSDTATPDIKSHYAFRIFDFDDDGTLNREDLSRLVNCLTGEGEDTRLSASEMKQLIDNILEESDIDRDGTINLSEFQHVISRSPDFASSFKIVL

Tested on in one assay: not listed separately
The assay can be described thus: qHTS to identify inhibitors of the type 1 interferon - major histocompatibility complex class I in skeletal muscle: primary screen against the NCATS Mechanism Interrogation Plate v5.0 (MIPE) Libary (AID 1347411). Further: nearly all actives have a fitted effect of over 65% in size. Further: potency means the concentration at half of the fitted maximal effect. The conditions noted are these: iHSKM cells + IFN-b, HiBiT-tagged MHC-I luminescence, 24 h; series mostly up to 45.8 µM. The method, boiled down:
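IFN-beta-driven (4 ng/ml) HLA-B-HiBit expression in CRISPR-tagged C25cl48 myoblasts; compounds 11-pt, 1:3, max 46 uM, 24 hr exposure; lytic NanoLuc complementation luminescence.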
On the technique in general: In qHTS, concentration-response curves come from the screen itself.
`CCC[C@H](N[C@H]1CCc2cc(F)cc(F)c2C1)C(=O)Nc1cn(C(C)(C)CNCC(C)(C)C)cn1`: the Potency result is “inactive”.

For `CC(/C=C/C(=O)NO)=C\[C@@H](C)C(=O)c1ccc(N(C)C)cc1`, the Potency was 2.08 µM (active).

As for `COc1ccc(-n2c(SCCCN3C(=O)c4cccc5cccc(c45)C3=O)nnc2-c2ccncc2)cc1`, the Potency result is “inactive”.

For the compound `Cn1cc(-c2ccc3c(c2)CCN3C(=O)Cc2cccc(C(F)(F)F)c2)c2c(N)ncnc21`, the Potency entry is “inactive”.

For the compound `Cc1nc(NC(=O)N2CCCC2C(N)=O)sc1-c1ccnc(C(C)(C)C(F)(F)F)c1` (stereo not drawn), the Potency was 4.66 µM (active).

On to `Cc1c(F)ccc(C(=O)Nc2cc([N+](=O)[O-])ccc2N2CCN(C)CC2)c1Cl`, for which the Potency result is “inactive”.

Take `CN1CCN(c2ccc(-c3cccc(CN4CCOCC4)c3)cc2NC(=O)c2c[nH]c(=O)cc2C(F)(F)F)CC1`: the Potency result was “inactive”.

With `COc1c(C)cc(NC(=O)c2nn(Cc3ccc(F)cc3)c3c2CN(C(=O)c2ccc[nH]2)C[C@]3(C)C(N)=O)cc1C`, the activity change, negative = inhibition is -14.7% [at 8.44 µM].

Take `CCn1c(N)c(C(=O)NC)c(=O)c2ccc(C#CC(C)(O)COC)nc21` (stereo not drawn): the Potency result is “inactive”.

Regarding `Cc1[nH]c(/C=C2\C(=O)Nc3ccc(F)cc32)c(C)c1C(=O)NCCN1CCCC1`, the Potency is 10.2 µM (active).

On to `C[C@@H](c1ccc2nccn2c1)n1nnc2ncc(-c3cnn(C)c3)nc21`, for which the Potency result was “inactive”.

Turning to `COc1ccc(-c2cnc3c(-c4cccc5ncccc45)cnn3c2)cc1`, the Potency entry was “inactive”.

Turning to `NC(=O)c1ccccc1Nc1ccnc(Nc2cccc(O)c2)n1`, the Potency was 4.66 µM (active).

As for `COc1ccccc1C(=O)Nc1cc2c(cc1N1CCCC1)n(C)c(=O)n2C`, the Potency result is “inactive”.

For `O=C(NC[C@H](O)CN1CCc2ccccc2C1)c1ccnc(NC2CCC2)c1`, the Potency entry was “inactive”.

As to `Cn1ncnc1[C@H]1c2n[nH]c(=O)c3cc(F)cc(c23)N[C@@H]1c1ccc(F)cc1`, the Potency entry is “inactive”.

As for `Cc1c(NC(=O)c2cc3c(s2)CCCC3)cccc1-c1cn(C)c(=O)c(Nc2ccc(C3C(=O)N(C)CCN3C)cc2)n1` (stereo not drawn), the Potency entry was “inactive”.

Consider `O=C1Nc2nc(-c3c(O)cccc3OCC3CC3)cc([C@@H]3CCCNC3)c2CO1`, for which the Potency was 3.7 µM (active).

With `Cc1cc(C(=O)Nc2cc(Nc3ccc4c(/C=C/c5ccccn5)n[nH]c4c3)ccc2F)n(C)n1`, the Potency was 29.4 µM (active).

Regarding `CC(C)NC(=O)N1CC[C@H](N=C2Nc3cc(F)ccc3N(CC(F)F)c3ccc(Cl)cc32)C1`, the activity change, negative = inhibition is -19.9% [at 8.44 µM].

Take `Cc1cc(-c2cc(OC(=O)c3ccccc3)ccc2Cl)cc2nnc(Nc3ccc(OCCN4CCCC4)cc3)nc12`: the Potency result is “inactive”.

For `COc1cccc(-c2cc(F)ccc2C2Cc3nc(N)nc(C)c3C(=O)N2)n1` (stereo not drawn), the Potency was 0.0587 µM (active).

As for `O=c1[nH]c([C@@H]2CCCN2)nc2c1oc1ccc(Cl)cc12`, the Potency entry is “inactive”.

As to `NCCOc1cc(C(=O)Nc2cc(OCCN)c3ccccc3n2)nc(C(=O)Nc2cc(OCCN)c3ccccc3n2)c1`, the Potency result was “inactive”.

For `O=C(NCC(=O)N1CCCC1)Nc1ccc2cnccc2c1`, the Potency entry is “inactive”.

On to `FC(F)(F)c1ccc(/C=C/c2nc(COc3ccc(CCCCn4ccnn4)cc3)co2)cc1`, for which the Potency entry was “inactive”.

Regarding `COC(=O)Nc1cc(Nc2cc(NC3CC3)c3ncc(C#N)n3n2)c(Cl)c(N2CCN(C)CC2)c1`, the Potency was 4.66 µM (active).

With `COc1cc(OC)c2c(=O)[nH]c(-c3cc(C)c(OCCO)c(C)c3)nc2c1`, the Potency result was “inactive”.

Regarding `COC(=O)N1CC2(CC2)C[C@H](C(=O)NO)[C@H]1C(=O)N1CCN(c2ccccc2)CC1`, the Potency entry is “inactive”.

Take `COc1ccc(CNc2nc(N(CCO)CCO)nc3c2ncn3C(C)C)cc1`: the Potency was 4.66 µM (active).

Regarding `C[C@H](CN(C)C)Oc1nc(Nc2cc3cccc(Cl)c3cn2)cnc1C#N`, the Potency result is “inactive”.

On to `CC[C@@H](C)Nc1cc(C(=O)NC2CC3CC[C@@H](C2)N3c2ccc(C(=O)C3CC3)cn2)c(C)cc1C(N)=O` (stereo partly drawn), for which the Potency was 0.117 µM (active).

On to `CN(C)N(C)C(=O)[C@@]1(Cc2ccccc2)CCCN(C(=O)[C@@H](Cc2c[nH]c3ccccc23)NC(=O)C(C)(C)N)C1`, for which the Potency entry was “inactive”.

`C1=C/COCc2cc(ccc2OCCN2CCCC2)Nc2nccc(n2)-c2cccc(c2)COC/1`: the Potency is 2.34 µM (active).

On to `COc1ccc(-c2c(C)nn3c(NCCN4CCOCC4)cc(C)nc23)cc1OC`, for which the Potency result is “inactive”.

Consider `C=CC(=O)Nc1ccc2ncnc(Nc3cccc(Br)c3)c2c1`, for which the Potency is 11.7 µM (active).

As for `CCCC(CCC)C(=O)Nc1ccn([C@@H]2O[C@H](CO)[C@@H](O)C2(F)F)c(=O)n1`, the Potency entry is “inactive”.

On to `COC(C)(C)CCn1nc(Nc2c(C)cccc2C)c2cnc(Nc3ccc(OCCN4CCCC4)c(F)c3)nc21`, for which the Potency was 11.7 µM (active).

`Cn1cc(-c2ccc(F)c(C(F)(F)F)c2)nc1C1CCN(c2ncnc3[nH]ncc23)CC1`: the Potency entry was “inactive”.

A further assay concerns the target Calcium and integrin-binding protein 1 (Homo sapiens) (UniProt Q99828). Put plainly: Primary qHTS for Identification of Calcium Integrin Binding Protein 1 (CIB1) Competitor (AID 1508620).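 Further: GST tagged CIB1 binding a fluorescein labelled alphaIIb integrin peptide tracer; top concentration of the series differs between compounds.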 The settings on record: CIB1-GST / FITC-alphaIIb peptide fluorescence polarization; series mostly up to 114 µM. The method, boiled down:
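CIB1-GST (1 uM final) and compound incubated 15 min at room temperature before adding FITC-alphaIIb peptide tracer (100 nM final). Competition for binding read by fluorescence polarization (ex 480, em 540) after another 15 min at room temperature.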
For the compound `CCC[C@H](N[C@H]1CCc2cc(F)cc(F)c2C1)C(=O)Nc1cn(C(C)(C)CNCC(C)(C)C)cn1`, the Potency entry is “inactive”.

Take `CC(/C=C/C(=O)NO)=C\[C@@H](C)C(=O)c1ccc(N(C)C)cc1`: the Potency entry was “inactive”.

With `COc1ccc(-n2c(SCCCN3C(=O)c4cccc5cccc(c45)C3=O)nnc2-c2ccncc2)cc1`, the Potency entry is “inactive”.

Regarding `Cn1cc(-c2ccc3c(c2)CCN3C(=O)Cc2cccc(C(F)(F)F)c2)c2c(N)ncnc21`, the Potency entry is “inactive”.

On to `Cc1nc(NC(=O)N2CCCC2C(N)=O)sc1-c1ccnc(C(C)(C)C(F)(F)F)c1` (stereo not drawn), for which the Potency result was “inactive”.

For the compound `Cc1c(F)ccc(C(=O)Nc2cc([N+](=O)[O-])ccc2N2CCN(C)CC2)c1Cl`, the Potency result was “inactive”.

`CN1CCN(c2ccc(-c3cccc(CN4CCOCC4)c3)cc2NC(=O)c2c[nH]c(=O)cc2C(F)(F)F)CC1`: the Potency entry is “inactive”.

As for `COc1c(C)cc(NC(=O)c2nn(Cc3ccc(F)cc3)c3c2CN(C(=O)c2ccc[nH]2)C[C@]3(C)C(N)=O)cc1C`, the Potency entry was “inactive”.

Consider `CCn1c(N)c(C(=O)NC)c(=O)c2ccc(C#CC(C)(O)COC)nc21` (stereo not drawn), for which the Potency result was “inactive”.

For `Cc1[nH]c(/C=C2\C(=O)Nc3ccc(F)cc32)c(C)c1C(=O)NCCN1CCCC1`, the Potency result is “inactive”.

On to `C[C@@H](c1ccc2nccn2c1)n1nnc2ncc(-c3cnn(C)c3)nc21`, for which the Potency entry was “inactive”.

Consider `COc1ccc(-c2cnc3c(-c4cccc5ncccc45)cnn3c2)cc1`, for which the Potency result was “inactive”.

Turning to `NC(=O)c1ccccc1Nc1ccnc(Nc2cccc(O)c2)n1`, the Potency result was “inactive”.

For the compound `COc1ccccc1C(=O)Nc1cc2c(cc1N1CCCC1)n(C)c(=O)n2C`, the Potency result is “inactive”.

Regarding `O=C(NC[C@H](O)CN1CCc2ccccc2C1)c1ccnc(NC2CCC2)c1`, the Potency result was “inactive”.

As for `Cn1ncnc1[C@H]1c2n[nH]c(=O)c3cc(F)cc(c23)N[C@@H]1c1ccc(F)cc1`, the Potency entry was “inactive”.

With `Cc1c(NC(=O)c2cc3c(s2)CCCC3)cccc1-c1cn(C)c(=O)c(Nc2ccc(C3C(=O)N(C)CCN3C)cc2)n1` (stereo not drawn), the Potency entry was “inactive”.

Turning to `O=C1Nc2nc(-c3c(O)cccc3OCC3CC3)cc([C@@H]3CCCNC3)c2CO1`, the Potency result was “inactive”.

Take `Cc1cc(C(=O)Nc2cc(Nc3ccc4c(/C=C/c5ccccn5)n[nH]c4c3)ccc2F)n(C)n1`: the Potency entry was “inactive”.

Turning to `CC(C)NC(=O)N1CC[C@H](N=C2Nc3cc(F)ccc3N(CC(F)F)c3ccc(Cl)cc32)C1`, the Potency entry is “inactive”.

Take `Cc1cc(-c2cc(OC(=O)c3ccccc3)ccc2Cl)cc2nnc(Nc3ccc(OCCN4CCCC4)cc3)nc12`: the Potency result was “inactive”.

Take `COc1cccc(-c2cc(F)ccc2C2Cc3nc(N)nc(C)c3C(=O)N2)n1` (stereo not drawn): the Potency result is “inactive”.

As to `O=c1[nH]c([C@@H]2CCCN2)nc2c1oc1ccc(Cl)cc12`, the Potency result was “inactive”.

As to `NCCOc1cc(C(=O)Nc2cc(OCCN)c3ccccc3n2)nc(C(=O)Nc2cc(OCCN)c3ccccc3n2)c1`, the Potency entry was “inactive”.

With `O=C(NCC(=O)N1CCCC1)Nc1ccc2cnccc2c1`, the Potency entry was “inactive”.

Consider `FC(F)(F)c1ccc(/C=C/c2nc(COc3ccc(CCCCn4ccnn4)cc3)co2)cc1`, for which the Potency result was “inactive”.

For `COC(=O)Nc1cc(Nc2cc(NC3CC3)c3ncc(C#N)n3n2)c(Cl)c(N2CCN(C)CC2)c1`, the Potency entry was “inactive”.

For the compound `COc1cc(OC)c2c(=O)[nH]c(-c3cc(C)c(OCCO)c(C)c3)nc2c1`, the Potency entry is “inactive”.

Consider `COC(=O)N1CC2(CC2)C[C@H](C(=O)NO)[C@H]1C(=O)N1CCN(c2ccccc2)CC1`, for which the Potency entry was “inactive”.

`COc1ccc(CNc2nc(N(CCO)CCO)nc3c2ncn3C(C)C)cc1`: the Potency entry is “inactive”.

As for `C[C@H](CN(C)C)Oc1nc(Nc2cc3cccc(Cl)c3cn2)cnc1C#N`, the Potency result is “inactive”.

On to `CC[C@@H](C)Nc1cc(C(=O)NC2CC3CC[C@@H](C2)N3c2ccc(C(=O)C3CC3)cn2)c(C)cc1C(N)=O` (stereo partly drawn), for which the Potency result was “inactive”.

`CN(C)N(C)C(=O)[C@@]1(Cc2ccccc2)CCCN(C(=O)[C@@H](Cc2c[nH]c3ccccc23)NC(=O)C(C)(C)N)C1`: the Potency result was “inactive”.

In the case of `C1=C/COCc2cc(ccc2OCCN2CCCC2)Nc2nccc(n2)-c2cccc(c2)COC/1`, the Potency result was “inactive”.

On to `COc1ccc(-c2c(C)nn3c(NCCN4CCOCC4)cc(C)nc23)cc1OC`, for which the Potency result is “inactive”.

For `C=CC(=O)Nc1ccc2ncnc(Nc3cccc(Br)c3)c2c1`, the Potency entry is “inactive”.

For `CCCC(CCC)C(=O)Nc1ccn([C@@H]2O[C@H](CO)[C@@H](O)C2(F)F)c(=O)n1`, the Potency entry was “inactive”.

Take `COC(C)(C)CCn1nc(Nc2c(C)cccc2C)c2cnc(Nc3ccc(OCCN4CCCC4)c(F)c3)nc21`: the Potency result was “inactive”.

Regarding `Cn1cc(-c2ccc(F)c(C(F)(F)F)c2)nc1C1CCN(c2ncnc3[nH]ncc23)CC1`, the Potency result is “inactive”.
